Screening results as filed in PubChem.
Mtb hypoxia rep: Mtb hypoxia fluorescent reporter inhibition | M. tuberculosis hypoxia-regulated fluorescent reporter, fluorescence | fluorescence inhibition, % (no concentration beside the values) | actives 0.1% (n = 300,000); in the data active means fluorescence inhibition mostly above about 23%, no sharp cut-off; inactive means mostly below about 17%
RN4220 kill: S. aureus RN4220 growth inhibition | OD600, 16 h | inhibition, % (no concentration beside the values) | actives 0.33% (n = 330,000); in the data active means inhibition above about 85%
Mtb betalactam: beta-lactam sensitization of Mtb H37Rv; M. tuberculosis H37Rv growth with meropenem, percent inhibition; inhibition, % at 25 µM; actives 0.27% (n = 330,000); AID 434955; call rule not given here;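 further: growth measured after seven days incubation then overnight dye step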
Sa ugtP lethal: growth inhibition of S. aureus ugtP deletion strain | S. aureus RN4220 ugtP deletion, OD600 growth, 16 h | growth inhibition, % (no concentration beside the values) | actives 0.54% (n = 330,000); in the data active means growth inhibition above about 68%
Numbers stand for hits; – = inactive; · = no result given; + = active, no number; ! = not confirmed by another sample. Compounds with a hit are over-represented: about 0.61% of the library has one in this group of screens.

SMILES	Mtb hypoxia rep	RN4220 kill	Mtb betalactam	Sa ugtP lethal
CC(C)(C)c1cc(CCC(=O)NNC(=S)NC(=O)c2ccccc2)cc(C(C)(C)C)c1O	–	–	–	89
CC(=O)N1CCN(c2ccc(NC(=S)NC(=O)c3ccccc3)cc2)CC1	–	–	–	93
O=C(c1cnn2c(C(F)(F)F)cc(-c3ccccc3)nc12)N1CCCCC1c1cccnc1 (configuration not stated)	–	–	–	–
O=C(Cc1cc(=O)[nH][nH]1)NN=Cc1c(Cl)cccc1Cl	–	–	·	–
CCOc1ccccc1C=NNC(=O)c1nnn(-c2nonc2N)c1CN1CCC(C)CC1	–	–	·	–
O=C1OCCN1N=Cc1ccc([N+](=O)[O-])o1	–	100	·	100
CCN1/C(=C/C(C)=C/c2sc3ccccc3[n+]2CC)Sc2ccccc21	·	100	–	99
C[n+]1c2n(c3ccccc31)N=C(c1cc(C(C)(C)C)c(O)c(C(C)(C)C)c1)CS2	·	99	–	98
CCOc1ccc(-n2c(C)cc(C(=O)NS(=O)(=O)c3ccc(C)cc3)c2C)cc1	–	–	–	92
O=C(NC(=S)Nc1ccc(S(=O)(=O)N2CCCCC2)cc1)c1ccccc1	·	–	–	86
Cn1c(COc2ccc(Cl)cc2)nnc1SCC(=O)NC1CC1	34	–	–	–
CN1c2ccsc2C(=NNc2ccc(F)cc2)CS1(=O)=O	–	–	·	100
O=C1/C(=C/c2cccs2)CCC/C1=C\c1cccs1	·	·	–	·
CC(COc1ccc(C=Cc2ccccc2)cc1)[N+](C)(C)C (configuration not stated)	–	–	·	–
CC(=O)Nc1ccc2c(c1)OCCOCCOc1cc(NC(C)=O)ccc1OCCO2	–	–	–	–
Cc1ccc(C(=O)Nc2ccc(Br)c(C(F)(F)F)c2)cc1	–	–	–	91
CCN(CC)c1ccc(C=NNC(=S)NCc2ccco2)cc1	–	–	·	–
CC=C(C)C(=O)OC1C(OC(C)=O)c2c(ccc3ccc(=O)oc23)OC1(C)C (configuration not stated)	–	–	·	–
CCC(=O)OCCNc1cc(SCCC(=O)OC)c2nonc2c1[N+](=O)[O-]	–	–	–	–
Cc1ncc(CO)c(C=NNC(=S)Nc2ccc(C(C)C)cc2)c1O	–	–	·	–
Oc1ccccc1C1SC(c2ccccc2O)SC(c2ccccc2O)S1 (configuration not stated)	–	100	·	100
CCCCOc1ccc(C(=O)N2CCC(C)CC2)cc1	–	–	–	–
c1ccc2nc(N3CCCC3)c(N3CCCC3)nc2c1	·	–	–	–
O=C(OCc1ccccc1)N1CCCC1C=CCN1CCOCC1 (configuration not stated)	–	–	·	–
COC(=O)C1=C(C(=O)OC)C2N(Cc3ccccc3)c3ccccc3[C@@]23CC(C(=O)OC)N(C(=O)COCc2ccccc2)C3=N1 (some centres not stated)	–	–	·	–
SMILES	Mtb hypoxia rep	RN4220 kill	Mtb betalactam	Sa ugtP lethal
O=C(O)c1ccccc1NS(=O)(=O)c1ccc(NN=Cc2cccc(Cl)c2)c([N+](=O)[O-])c1	–	–	–	90
CCN1/C(=C\C(=S)Nc2ccccc2)Sc2ccccc21	–	–	–	–
Cn1c(SCc2ccc(Cl)cc2Cl)nc(C(F)(F)F)cc1=O	–	–	–	–
Cc1cc2c(cc1C)CSC(c1ccccc1O)SC2	–	–	–	–
O=C(c1cc2nc(-c3ccc(F)cc3)cc(C(F)(F)F)n2n1)N1CCCCC1c1cccnc1 (configuration not stated)	–	–	–	+
CC1C/C(=C/c2cccs2)C(=O)/C(=C/c2cccs2)C1 (configuration not stated)	–	–	–	90
CCCC(=O)OCCNc1cc(Sc2nc3ccccc3[nH]2)c2nonc2c1[N+](=O)[O-]	·	96	–	100
CCCCCNC(=O)c1cn(CC)c2cc(N3CCN(C)CC3)c(F)cc2c1=O	–	–	–	–
CC(=O)OCC1=C(C(=O)O)N2C(=O)C(NC(=O)Cn3nc(C(F)F)c(Cl)c3C)C2SC1 (configuration not stated)	·	99	–	96
Cc1cc(OCCn2cc(/C(N)=N/O)c3ccccc32)ccc1Cl	–	–	–	93
CN1CCN(c2ccc(NC(=S)NC(=O)c3cccc4c(Br)cccc34)cc2)CC1	–	–	–	–
C=CCN1C(=O)/C(=C/c2ccc(OCC(=O)O)cc2)SC1=Nc1nccs1	–	–	·	–
Cc1cc(C=C2C(=O)N(C)C(=S)N2C)ccc1N1CCCC1	–	–	·	–
Cc1nnc(SCC2=C(C(=O)O)N3C(=O)C(NC(=O)Cn4cnnn4)C3SC2)s1 (configuration not stated)	·	100	–	100
COc1ccc(C=NNc2cc(C)nc(-n3nc(C)cc3C)n2)cc1	–	–	·	–
CCC(NC(=O)Nc1nnc(C(F)(F)F)s1)(C(F)(F)F)C(F)(F)F	·	–	–	88
Cc1c(CCOC(=O)C2C3CC4CC(C3)CC2C4)sc[n+]1CC(=O)c1ccc(Br)cc1 (configuration not stated)	–	92!	–	–
NC(=O)C(CC(=O)O)NC(=O)C1CCCNc2c(I)cc([N+](=O)[O-])cc2C(=O)NC(CO)C(=O)NC(Cc2ccc(O)cc2)C(=O)N1 (configuration not stated)	–	–	·	–
CON/C=C(\C=Nc1ccc(Cl)cc1Cl)c1ncc(C(F)(F)F)cc1Cl	–	–	–	–
Cc1nnc(SCC(=O)NNC(=O)COc2ccc(Br)cc2)n1C	32	–	–	–
CCOC(=O)C1CCCN(c2c(C(=O)c3ccccc3)cnc3ccccc23)C1 (configuration not stated)	–	–	–	–
COC(=O)C1C(c2ccccc2)NC(=O)N(Cc2ccccc2)C1C (configuration not stated)	–	–	·	–
CC(C)CC(=O)NC(=S)Nc1ccc(S(=O)(=O)Nc2nccs2)cc1	–	–	–	92
Cn1nc(C(=O)OCC(=O)NCCc2ccccc2)c2ccccc2c1=O	–	–	–	–
Cc1ccc(-c2cc(C(=O)NN=C/C=C/c3ccco3)c3ccccc3n2)cc1C	–	–	·	–
SMILES	Mtb hypoxia rep	RN4220 kill	Mtb betalactam	Sa ugtP lethal
CCCCN(CCCC)C(=O)c1cn(CC)c2cc(N3CCN(C)CC3)c(F)cc2c1=O	–	93	–	97
CON/C=C(\C=Nc1ccccc1)c1ncc(C(F)(F)F)cc1Cl	–	–	–	96
CCOC(=O)C1CCN(c2c(C(=O)c3ccccc3)cnc3ccc(CC)cc23)CC1	–	–	–	94
O=c1c2ccccc2nc(/C=C/c2ccccc2)n1-c1ccccc1O	–	96	–	97
N#CC(C#N)=C1C=CC=CN1/C(=C\c1ccco1)C(=O)c1ccc(Cl)cc1	–	–	–	89
Cc1ccc(N(CC(=O)NN=Cc2ccc(OC3CSC3)cc2)S(=O)(=O)c2ccccc2)cc1	–	–	·	–
CCOc1ccc(NCc2ccccc2OCc2cccc(F)c2)cc1	–	–	–	92
COc1ccc(Cn2c(SCc3ccc(C)cc3)nc3cc(OC)c(OC)cc3c2=N)cc1Cl	–	100	–	99
C=CCCCCCCCCC(=O)N1CCN(c2cc3c(cc2F)c(=O)c(C(=O)O)cn3CC)CC1	–	–	–	93
COc1ccccc1NS(=O)(=O)c1ccc(N/N=C/c2ccccc2OCC(=O)O)c([N+](=O)[O-])c1	·	·	–	·
FC(F)(F)c1nc(SCc2ccc(Cl)cc2Cl)n[nH]1	–	–	–	83
N#CC(=NNc1ccc(OC(F)(F)F)cc1)C(N)=S	·	–	·	87
C[N+](C)(C)CCCCCCC(=O)C=NO	–	–	·	–
